Screens as filed in PubChem.
HT1080 IDH1KD tx – HT-1080 IDH1 knockdown cell toxicity (counter line); HT-1080 IDH1 knockdown viability, ATP luminescence, 48 h; 360,000 tested, 2% active; Potency, µM (series often up to 46.1 µM), for the others: at the highest dose activity, negative = toxicity, hits mostly cytotoxic; AID 686971;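 also: potency is read from the fitted curve at half-maximal effect; 0% = DMSO wells and -100% = cell-free medium wells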
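Assay cells: HT-1080 with IDH1 knockdown, 750 per well, RPMI/5% FBS. Exposure: 48 h at 37 °C following 2 h pre-incubation. Read: CellTiter-Glo luminescence; fitted concentration-response, curve class assigned.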
12-LOX inh – ALOX12 (human) lipoxygenase inhibition; purified 12hLO, xylenol orange hydroperoxide absorbance; Potency, µM (series often up to 108 µM), without a hit: at the top dose activity change, negative = inhibition, hits mostly inhibitors; 580,000 tested, 1.1% active; also: potency is read from the fitted curve at half-maximal effect
Target sequence (P18054 whole entry, looked up): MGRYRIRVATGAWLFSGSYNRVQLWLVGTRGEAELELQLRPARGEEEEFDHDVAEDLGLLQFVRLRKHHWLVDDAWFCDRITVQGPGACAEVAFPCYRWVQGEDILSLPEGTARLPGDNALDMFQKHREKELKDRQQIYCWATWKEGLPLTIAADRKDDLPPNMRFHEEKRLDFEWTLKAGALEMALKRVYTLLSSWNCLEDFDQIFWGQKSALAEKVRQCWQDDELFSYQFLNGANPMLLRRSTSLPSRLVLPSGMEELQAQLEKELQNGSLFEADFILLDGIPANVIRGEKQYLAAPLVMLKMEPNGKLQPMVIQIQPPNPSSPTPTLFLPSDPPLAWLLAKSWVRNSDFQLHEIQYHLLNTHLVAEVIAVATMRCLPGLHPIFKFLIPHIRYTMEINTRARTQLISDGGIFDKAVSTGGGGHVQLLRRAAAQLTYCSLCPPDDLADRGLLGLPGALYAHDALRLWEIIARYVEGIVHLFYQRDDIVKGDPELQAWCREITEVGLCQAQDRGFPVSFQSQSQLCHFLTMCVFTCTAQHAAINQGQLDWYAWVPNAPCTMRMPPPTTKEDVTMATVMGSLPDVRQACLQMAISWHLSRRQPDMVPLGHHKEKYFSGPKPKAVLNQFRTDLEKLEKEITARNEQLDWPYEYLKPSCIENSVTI
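Hydroperoxide product was detected by ferrous iron/xylenol orange as the 573 to 405 nm absorbance ratio. Arachidonic acid at 40 uM (final) was turned over for 30 min at room temperature by 150 nM human 12hLO, pH 7.0 Hepes buffer, after 15 min compound preincubation.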
DT40 TDP1 no CPT – qHTS for Inhibitors of human tyrosyl-DNA phosphodiesterase 1 (TDP1): qHTS in cells in absence of CPT; DT40 Tdp1-/- hTDP1 cells, no CPT, ATP luminescence, 48 h; Potency, µM (doses to about 46.2 µM), for inactives: at the top dose activity change, negative = growth inhibition, hits mostly inhibitors; 420,000 tested, 15% active; AID 686978, 2013; also: potency is read from the fitted curve at half-maximal effect; nearly all actives have a fitted effect of over 55% in size
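A cellular qHTS used chicken DT40 cells lacking endogenous Tdp1 but carrying stably transfected human TDP1. Compounds were applied without camptothecin, and cell growth kinetics were judged by ATP-dependent luminescence after ≥48 hr.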
HT1080-NT tox – kills 2HG-producing HT-1080-NT fibrosarcoma cells | HT-1080-NT fibrosarcoma viability, CellTiter-Glo ATP luminescence, 48 h | Potency, µM (series often up to 46.1 µM), for inactives: top-dose activity, negative = less viability, hits mostly cytotoxic | 360,000 tested, 1.6% active | AID 686970;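 also: NT is the 2HG producing partner of a matched IDH1 knockdown line; potency is read from the fitted curve at half-maximal effect; 0% = DMSO-treated cells and -100% = media-only wells without cells; nearly all actives have a fitted effect of over 55% in size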
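HT-1080-NT; 750 cells/well; 5% FBS RPMI; 48 h compound, 37 degrees C; CellTiter-Glo luminescence; curve fitting and curve-class assignment.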
TDP1 cell CPT – growth inhibition of DT40 Tdp1-/-;hTDP1 cells with camptothecin (screen for TDP1 inhibitors); chicken DT40 Tdp1-/-;hTDP1 cells + 20 nM CPT, ATP luminescence, 48 h; Potency, µM (highest dose often 46.2 µM), without a hit: at the top dose activity change, negative = growth inhibition, hits mostly inhibitors; 420,000 tested, 12% active; AID 686979; also: potency is read from the fitted curve at half-maximal effect; nearly all actives have a fitted effect of over 55% in size
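Chicken DT40 Tdp1-/- cells stably complemented with human TDP1 were seeded at 400 cells/well in medium containing 20 nM camptothecin, exposed to pin-transferred compounds, and grown at 37 °C for at least 48 hr. Viability was read as ATP luminescence.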
IL1B secr inh – blocks inflammasome-driven IL-1 beta release; THP-1 LPS/ATP IL-1B secretion, AlphaLISA, 16 h; stronger effect = lower value; activity change, % at 57.5 µM; 360,000 tested, 4.7% active; AID 743279; in the data active = activity change below about -50%; inconclusive = mostly about -30% to -49%
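Secreted IL-1B measured by AlphaLISA bead assay after 16 h compound exposure of THP-1 cells; compounds (final up to 57.5 uM) added 1 h before LPS (250 ng/mL) and ATP (1.25 mM) stimulation; lower signal means less secretion.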
An asterisk follows results filed as active; ? = inconclusive; nt = no result shown; ! = not confirmed by another sample; [ ] = remark or other dose. Only a selection was taken, and hits are over-represented in it overall. Unless noted, calls follow the shape of the dose curve; as a rule, active = well fitted curve in the direction sought with a large enough effect; inconclusive = small, poorly fitted or top-dose-only effect, or another doubt; inactive = no such curve, though single readings can be large; an effect the other way counts as inactive or inconclusive. Unless noted, % is scaled to controls: 0 for no effect and ±100 for the full control effect.

SMILES | HT1080 IDH1KD tx | 12-LOX inh | DT40 TDP1 no CPT | HT1080-NT tox | TDP1 cell CPT | IL1B secr inh
COc1cc(OC)c(C(=O)OCC(=O)Nc2ccccc2C(C)=O)cc1OC | nt | 33% | nt | nt | nt | nt
N#CC1=C(SCC(=O)NC23CC4CC(CC(C4)C2)C3)NC(=O)C(C#N)C12CCCCC2 (stereo not drawn) | ? | ? | 23µM* | ? | 18µM* | ?
NC(c1csc(Nc2ccccn2)n1)c1ccccc1Cl (stereo not drawn) | -7% | -13% | ? | -1% | ? | 3
CN(C(=O)c1ccc(-c2nn(C)c(=O)c3ccccc23)cc1)c1ccccc1 | -10% | 13% | 16µM* | -6% | ? | 47
Cc1cc2ccccn2c1C(=O)c1ccc(-c2ccccc2)cc1 | nt | 0% | nt | nt | nt | nt
CNCCC(Oc1ccccc1OC)c1ccccc1 (stereo not drawn) | -4% | 6% | 23µM*! | -1% | 13µM*! | -13
O=C(NCCN1C(=O)S/C(=C/c2cccnc2)C1=O)c1ccc(S(=O)(=O)N2CCCC2)cc1 | -23% | ? | ? | -20% | -24% | 26
CCN(CC)c1cc2c(cc1F)c(=O)c(S(=O)(=O)c1ccc(OC)cc1)cn2CC | nt | -9% | 15µM* | nt | 16µM* | nt
Cn1cnnc1CC1CCN(C(=O)CCc2nc3ccccc3[nH]c2=O)CC1 | nt | 48% | nt | nt | nt | nt
CCN(c1ccccc1)c1ncnc2c1cnn2-c1ccc(C)cc1C | nt | -11% | 9.2µM* | nt | 9.2µM* | nt
CC[C@H](C)/C=C/C1=CC2=C(Cl)C(=O)[C@@]3(C)OC(=O)C(C(=O)[C@H](C)[C@@H](C)O)=C3C2=CO1 | -16% | nt | 18µM* | 1% | ? | -3
O=C(CSCc1ccc(F)cc1)N1CCc2c([nH]c3ccccc23)C1c1ccc(F)cc1 (stereo not drawn) | nt | 0% | 18µM* | nt | 18µM* | nt
O/N=C(/c1ccccc1)c1ccc(O)cc1O | nt | 11% | nt | nt | nt | nt
CC1=CCC(CO)(CO)C(C)C1 (stereo not drawn) | nt | 33% | nt | nt | nt | nt
O=C(OCc1cccc(C(F)(F)F)c1)c1cc([N+](=O)[O-])ccc1N1CCOCC1 | -22% | -11% | ? | -15% | ? | -60*
CC(C)NC(=O)Nc1cccc2c1O[C@H](CN(C)S(=O)(=O)c1ccccc1)[C@@H](C)CN([C@H](C)CO)C2=O | -1% | -2% | -10% | -3% | -11% | 2
O=C(Nc1cccc(OCC2CCCO2)c1)C1CCCC1 (stereo not drawn) | nt | -30% | nt | nt | nt | nt
COc1ccc(NC(=O)CSc2nnc(-c3cccs3)n2-c2ccccc2)cc1 | ? | 0% | -15% | 23µM* | -5% | 8
CCOC(=O)C1CCN(Cc2nc3ccccc3c(=O)n2-c2ccc(OCC)cc2)CC1 | 11% | -2% | ? | 1%[9.24 µM] | ? | -19
CCc1ccc(N2C(=O)C(Cl)=C(Nc3ccc(C(=O)N4CCCC4)cc3)C2=O)cc1 | -26% | nt | -6% | -4%[9.24 µM] | -28% | -92*
CN(C)S(=O)(=O)c1ccc(C(=O)NCCSc2c(-c3ccc(Cl)cc3)[nH]c3ccccc23)cc1 | nt | -3% | 5.2µM* | nt | 4.1µM* | nt
Cc1[nH]n(-c2ccccc2)c(=O)c1C(c1ccc(O)c([N+](=O)[O-])c1)c1c(C)[nH]n(-c2ccccc2)c1=O | -1% | 0% | -26% | 2% | -2% | -1
C/C(Cn1nnc([N+](=O)[O-])n1)=N\NC(=O)c1ccccc1O | ? | -2% | 18µM* | ? | 15µM* | -4
O=C(Nc1ccc(-c2nc3cccnc3s2)cc1)c1cccnc1Cl | 4% | -16% | -29% | 6% | 0% | 20
CN(C(=O)C1CCN(c2ncnc3c2nc2n3CCCCC2)CC1)c1ccccc1F | nt | -21% | ? | nt | ? | nt
CCCCOc1ccc(C(=O)N/C(=C/C=C/c2ccccc2)C(=O)NC)cc1 | -10% | -17% | -19% | -1% | 26µM* | -21
Cc1cc(Cl)c(OCCOCCN2CCC(C)CC2)c(Br)c1 | -1% | ? | 16µM* | -3% | 23µM* | -57*
